Among the data in PubChem BioAssay AID743279 (National Center for Advancing Translational Sciences (NCATS), 2014) are activity change values, retold here.

The whole screen tested about 360,000 compounds, of which about 17,000 (4.7%) were called active. Inconclusive results (about 5%) are left out. Many of the other results were omitted from the sample, so actives are more common in it than they were. Unmarked numbers belong to inactive results. Cut-off read from the data, not from the text of the source: active = activity change below about -50%; inconclusive = mostly about -30% to -49%; inactive = weaker than that.
% is set by controls: 0 for no effect and ±100 for the full control effect.

The nature of the test: qHTS for Inhibitors of Inflammasome Signaling: IL-1-beta AlphaLISA Primary Screen. The settings on record: THP-1 LPS/ATP IL-1B secretion, 16 h; at 57.5 µM, active compounds read low. The gist of the method: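 Secreted IL-1B measured by AlphaLISA bead assay after 16 h compound exposure of THP-1 cells; compounds (final up to 57.5 uM) added 1 h before LPS (250 ng/mL) and ATP (1.25 mM) stimulation; lower signal means less secretion.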
On the technique in general: qHTS replaces the single test concentration by a dilution series.
Consider `CCCc1nc(SCC(=O)Nc2ccc(S(=O)(=O)N(C)C)cc2)c2ccccc2n1`, for which the activity change was -11.4%. As for `Cc1cccc(C)c1NC(=O)CNC(=O)c1ccc(N2CCOCC2)c([N+](=O)[O-])c1`, the figure is -0.22%. Consider `CC(C)(C)c1ccc(/C=C2\SC(=O)N=C2N)cc1`, for which the activity change is 3.39%. To `COc1ccc(OC)c(NC(=O)C2CCCN2S(=O)(=O)c2ccc3c(c2)CC(C)N3C(C)=O)c1` (configuration not stated) belongs 11.5%; to `NS(=O)(=O)c1ccc(CNC(=O)c2cccc(Oc3ccccc3)c2)cc1`, -74.2% (active). Consider `c1ccc(-c2cc3c(NCC4COc5ccccc5O4)ncnc3s2)cc1` (configuration not stated), for which the activity change was -59.2% (active).

As for `O=C(Nc1ccc(N2CCN(C(=O)c3ccccc3)CC2)c(Cl)c1)c1ncn[nH]1`, the activity change is -4.07%. Take `Cc1cccc(C(=O)Nc2ccc3c(c2)C(=O)N(CC(C)C)C3=O)c1`: the activity change was 0.513%. To `CC(=O)Nc1ccc(-c2cn3cccnc3n2)cc1` belongs -2.21%; to `COc1ccc(NC(=O)CC2SC(N3CCCCC3)=NC2=O)cc1OC` (configuration not stated), 3.71%. For `O=[N+]([O-])c1ccc(C=NN=Cc2ccc([N+](=O)[O-])cc2)cc1`, the activity change is -8.06%. As to `CN(C)CCNc1ccc(-c2n[nH]c(=O)c3ccccc23)cc1[N+](=O)[O-]`, the activity change was -56.7% (active). For the molecule `COc1ccc(/C=C/C(=O)c2ccc(OC)cc2O)cc1`, the activity change was -98.1% (active). `CCn1ccnc1CNC(=O)CC1C(=O)NCCN1Cc1ccc(F)cc1Cl` (configuration not stated): the activity change was -0.584%. As to `COCCn1c(SCC(=O)Nc2ccc(F)cc2F)nc2c(c1=O)SCC2`, the activity change is 18.2%. `CCOc1ccc(N(CC(=O)NCC2CCCO2)S(=O)(=O)c2ccc(C)cc2)cc1` (configuration not stated): the activity change is 7.07%. To `CNS(=O)(=O)c1cccc(C(=O)OCC(=O)N2c3ccccc3NC(=O)C2(C)C)c1` belongs 11.2%; to `Cc1ccc(S(=O)(=O)N2CCN(C(=O)CSc3cc(C)ccc3C)CC2)c(C)c1`, -51.4% (active). To `CCCCCCCCOC1OC(CO)C(O)C(O)C1NC(C)=O` (configuration not stated) belongs 48.8%; to `COc1cccc(C(NC(C)=O)c2nc(-c3ccccc3OC)cs2)c1` (configuration not stated), 9.34%.

Take `COC(=O)c1ccc(NCC(=O)c2ccccc2)cc1`: the activity change is -20.4%.

On to `CCC(=O)Nc1ccc(C(=O)CSc2nnc(CNc3ccc(Cl)cc3)o2)cc1OC`, for which the activity change is -55.7% (active). Regarding `O=C(CN1CCCCC1)N1c2ccccc2Sc2ccc(C(F)(F)F)cc21`, the activity change is -13.4%. For `Cc1cc(C)c(C2C3=C(Nc4c2c(C)nn4-c2ccccn2)c2ccccc2C3=O)c(C)c1` (configuration not stated), the activity change was -68.9% (active). Consider `COc1ccc(C(N)c2csc(NC(=O)Nc3cccc(C(F)(F)F)c3)n2)cc1` (configuration not stated), for which the activity change was -81.4% (active). To `O=C(CN1C(=O)/C(=C\c2ccccc2F)SC1=S)Nc1nc2ccccc2s1` belongs -3.88%. To `C[C@@H]1CN([C@H](C)CO)S(=O)(=O)c2ccc(C#CC3CCCCC3)cc2O[C@H]1CN(C)C(=O)Cc1ccncc1` belongs -1.14%; to `CN(C)/C(=N\OC(=O)c1ccccc1)c1nonc1N`, 23.1%. As for `CCCCNCCS(=O)(=O)NCc1ccccc1`, the figure is 24.2%. As to `CN/C(=C\[N+](=O)[O-])NCCSCc1csc(CN(C)C)n1`, the activity change was 0.154%. With `Cc1ccn(CC(=O)NC2CCCN(Cc3ccccc3F)C2)n1` (configuration not stated), the activity change is -22.3%. On to `O=C1OC(Cc2ccccc2)C(c2ccccc2)C1=O` (configuration not stated), for which the activity change was -4.65%. Turning to `CCn1cc(CN2CCC(C(=O)Nc3cccc(-c4cccc(Cl)c4)c3)CC2)c(C)n1`, the activity change was -53.4% (active). In the case of `Cc1cc(C)n(-c2ccc(C(=O)O)cc2[N+](=O)[O-])n1`, the activity change was 40.6%. As to `CCOC(=O)[C@]12CCCC=C1N(Cc1ccc3c(c1)OCO3)C(=O)[C@H](CC(=O)NCc1cccs1)C2`, the activity change was 0%. As for `CCCC(C(=O)N1CCOCC1)N1C(=O)C2C3C=CC(C3)C2C1=O` (configuration not stated), the figure is -7.71%; as for `CCCCN(C=O)c1c(CC)nc2c(OCCC3CCCCC3)cccn12`, -56.6% (active). Regarding `O=C(N/N=C/c1cc([N+](=O)[O-])ccc1O)/C(=C\c1cccs1)NC(=O)c1ccccc1`, the activity change is 245%. As for `Cc1cccc(N2CCN(C(=O)c3cccc(N4C(=O)C5C6C=CC(C6)C5C4=O)c3)CC2)c1C` (configuration not stated), the figure is -52.9% (active); as for `O=C(CSc1ncn[nH]1)NCc1ccc2c(c1)OCO2`, 17.5%; as for `COc1ccc2nc(N3C(=O)C(O)=C(C(=O)c4ccco4)C3c3ccco3)sc2c1` (configuration not stated), 23.2%. Consider `C[C@H]1CN([C@@H](C)CO)S(=O)(=O)c2ccc(-c3cccc(F)c3)cc2O[C@@H]1CN(C)C`, for which the activity change is -2.69%. As for `O=C(COC(=O)c1ccc(O)cc1O)NC(=O)c1ccccc1`, the figure is 13.5%. To `CC(=O)Nc1ccc(Nc2cc(C)nc(Nc3ccc(NC(C)=O)cc3)n2)cc1` belongs 0.0358%; to `CCc1ccccc1NC(=O)CSc1nnc([C@@H](NC(=O)OC(C)(C)C)C(C)C)o1`, 11.8%.

`Cn1nc(N)c2ncc(C(Cl)(Cl)Cl)nc21`: the activity change was -5.29%. To `Cc1ccc(F)c(S(=O)(=O)NC(=O)C2(C)CCN2C(=O)CCc2cccs2)c1` (configuration not stated) belongs 0.428%. As for `C=CCNc1cnn(-c2ccc(C)cc2)c(=O)c1Cl`, the figure is -16.2%. To `Cc1cc(C)cc(OCC(=O)O/N=C(\N)Cc2ccc([N+](=O)[O-])cc2)c1` belongs -24.7%; to `CCCNC(=O)C1(C)CCN(Cc2ccc(Cl)c(Cl)c2)C1` (configuration not stated), 17.3%. In the case of `CCN(C(=O)CSc1ncn[nH]1)c1cccc2ccccc12`, the activity change is 19.5%.

Consider `CCOC(=O)C1CCCN(C(=O)/C=C/c2ccc(OC)cc2)C1` (configuration not stated), for which the activity change is -6.92%. As for `COc1ccc(OCCNS(=O)(=O)Cc2ccccc2)cc1`, the figure is 5.88%. To `CC(=O)NCC(=O)N1CCCC(C(=O)c2ccc3c4c(cccc24)CC3)C1` (configuration not stated) belongs -13.3%. To `CCNC(=O)C1(C)CCN(C(=O)c2ccccc2)C1` (configuration not stated) belongs 26.9%; to `Nc1scc(-c2ccncc2)c1Cl`, -0.276%.

In the case of `NC1=C([N+](=O)[O-])C(c2ccccc2)C2=C(CCCC2=O)O1` (configuration not stated), the activity change was 23.3%.
